The source of these data is PMC7862700, “An all-to-all approach to the identification of sequence-specific readers for epigenetic DNA modifications on cytosine”.

What all share (assay): DAPPL (digital affinity profiling via proximity ligation, sequencing); 10 mM Tris-HCl pH 7.5, 50 mM NaCl, 1 mM DTT, 4% glycerol, room temperature, 30 min; GST-TFs on glutathione beads, 16-mer random dsDNA library, 0.1% formaldehyde crosslink after washing; high values mean tight binding
Common to all, as to settings: protein: recombinant; tags: N-terminal GST; dsDNA, one strand shown

The target in one assay is T1, ERF (Homo sapiens, UniProt P50548 1-548).
T1 sequence: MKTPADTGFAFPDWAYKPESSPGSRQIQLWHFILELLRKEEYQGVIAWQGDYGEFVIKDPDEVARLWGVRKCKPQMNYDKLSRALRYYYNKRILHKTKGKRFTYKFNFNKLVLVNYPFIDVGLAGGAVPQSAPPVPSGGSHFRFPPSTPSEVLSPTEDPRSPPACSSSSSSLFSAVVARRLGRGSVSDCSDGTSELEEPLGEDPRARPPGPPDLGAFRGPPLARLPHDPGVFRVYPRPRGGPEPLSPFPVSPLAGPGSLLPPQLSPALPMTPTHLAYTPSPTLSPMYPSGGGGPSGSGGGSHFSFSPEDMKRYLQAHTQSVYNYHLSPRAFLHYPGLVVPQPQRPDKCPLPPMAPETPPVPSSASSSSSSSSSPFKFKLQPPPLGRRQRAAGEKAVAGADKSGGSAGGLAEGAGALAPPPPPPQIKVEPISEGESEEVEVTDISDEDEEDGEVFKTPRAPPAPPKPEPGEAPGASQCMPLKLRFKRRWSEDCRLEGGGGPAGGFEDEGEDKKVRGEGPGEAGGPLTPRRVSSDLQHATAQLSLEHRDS
The gist of the method: (§1)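 Beads coated with glutathione captured GST-fused human transcription factors that had been expressed in yeast, and the factors were then given DNA barcodes and pooled with a tag-only sample. The pools were incubated with 200 nmole of a random double-stranded 16-mer DNA library in Tris/NaCl/DTT/glycerol buffer for 30 min at room temperature, washed, crosslinked with 0.1% formaldehyde and proximity-ligated with BsaI/T4 ligase at 37 °C for 1 h. PCR amplification and Illumina NextSeq500 sequencing came last. Binding signal is each hexamer's read frequency for a factor divided by its frequency for the tag-only sample.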

The next assay concerns the target T2, ETV3L (Homo sapiens, UniProt Q6ZN32 1-361).
T2 sequence: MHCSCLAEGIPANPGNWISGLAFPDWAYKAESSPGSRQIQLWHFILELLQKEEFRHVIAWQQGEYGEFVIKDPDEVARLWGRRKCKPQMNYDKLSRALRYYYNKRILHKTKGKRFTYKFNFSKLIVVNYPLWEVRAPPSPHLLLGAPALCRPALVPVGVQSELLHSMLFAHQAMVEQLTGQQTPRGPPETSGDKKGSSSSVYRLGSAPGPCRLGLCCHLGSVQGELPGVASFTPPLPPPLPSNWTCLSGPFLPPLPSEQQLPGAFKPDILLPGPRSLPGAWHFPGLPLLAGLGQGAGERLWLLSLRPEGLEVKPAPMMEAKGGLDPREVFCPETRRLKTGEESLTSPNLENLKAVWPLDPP
A digest of the protocol: as §1

The next assay deals with T3, ETS2 (Homo sapiens, UniProt P15036 1-469).
T3 sequence: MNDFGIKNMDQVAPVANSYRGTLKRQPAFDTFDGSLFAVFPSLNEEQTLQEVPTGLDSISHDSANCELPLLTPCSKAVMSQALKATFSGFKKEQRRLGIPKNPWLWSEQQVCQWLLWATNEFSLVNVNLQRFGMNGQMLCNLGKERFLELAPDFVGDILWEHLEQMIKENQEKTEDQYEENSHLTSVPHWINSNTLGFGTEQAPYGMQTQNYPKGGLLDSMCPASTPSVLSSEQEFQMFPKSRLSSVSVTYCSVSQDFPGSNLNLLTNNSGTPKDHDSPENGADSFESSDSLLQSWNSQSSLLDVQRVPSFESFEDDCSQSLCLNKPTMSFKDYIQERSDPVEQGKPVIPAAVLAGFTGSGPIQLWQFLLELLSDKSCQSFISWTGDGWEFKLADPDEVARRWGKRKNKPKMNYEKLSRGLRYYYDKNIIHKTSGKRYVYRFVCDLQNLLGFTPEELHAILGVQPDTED
A digest of the protocol:
as §1

A further assay addresses T4, SPDEF (Homo sapiens, UniProt O95238 1-335).
T4 sequence: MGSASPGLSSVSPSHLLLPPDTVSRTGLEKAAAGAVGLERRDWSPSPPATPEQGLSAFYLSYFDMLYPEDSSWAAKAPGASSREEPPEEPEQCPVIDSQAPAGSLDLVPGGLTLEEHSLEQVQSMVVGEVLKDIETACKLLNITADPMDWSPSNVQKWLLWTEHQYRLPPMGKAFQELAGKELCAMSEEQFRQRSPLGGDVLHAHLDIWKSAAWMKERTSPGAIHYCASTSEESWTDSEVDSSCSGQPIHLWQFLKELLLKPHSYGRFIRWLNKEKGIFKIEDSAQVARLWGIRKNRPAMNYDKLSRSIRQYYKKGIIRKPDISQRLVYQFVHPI
The gist of the method:
as §1

A further assay has as its target T5, ETV7 (Homo sapiens, UniProt Q9Y603 1-341).
T5 sequence: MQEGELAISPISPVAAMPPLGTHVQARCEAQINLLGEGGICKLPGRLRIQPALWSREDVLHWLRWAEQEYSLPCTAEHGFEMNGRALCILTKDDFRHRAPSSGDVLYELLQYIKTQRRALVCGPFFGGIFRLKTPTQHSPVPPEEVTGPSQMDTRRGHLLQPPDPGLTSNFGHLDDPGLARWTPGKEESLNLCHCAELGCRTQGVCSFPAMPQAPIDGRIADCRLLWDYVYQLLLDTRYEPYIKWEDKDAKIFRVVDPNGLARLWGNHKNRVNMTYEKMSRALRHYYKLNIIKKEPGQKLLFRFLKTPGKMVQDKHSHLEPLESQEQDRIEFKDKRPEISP
A digest of the protocol:
as §1

The next assay concerns the target T6, ELF5 (Homo sapiens, UniProt Q9UKW6-2 1-255).
T6 sequence: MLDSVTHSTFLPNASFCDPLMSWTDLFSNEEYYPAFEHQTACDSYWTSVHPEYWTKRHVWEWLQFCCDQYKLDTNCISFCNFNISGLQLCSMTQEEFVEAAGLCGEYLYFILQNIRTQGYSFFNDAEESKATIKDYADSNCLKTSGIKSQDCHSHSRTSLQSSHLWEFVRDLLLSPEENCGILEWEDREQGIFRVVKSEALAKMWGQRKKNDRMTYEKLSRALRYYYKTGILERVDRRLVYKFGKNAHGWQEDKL
A digest of the protocol: as §1

The next assay concerns the target T7, ETV3 (Homo sapiens, UniProt P41162-2 1-143).
T7 sequence: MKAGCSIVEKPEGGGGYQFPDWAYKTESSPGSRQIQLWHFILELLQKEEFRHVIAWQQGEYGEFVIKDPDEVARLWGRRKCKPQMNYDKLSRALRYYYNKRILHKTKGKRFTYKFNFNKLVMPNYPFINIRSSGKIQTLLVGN
The gist of the method: as §1

A further assay deals with ETV6 (Homo sapiens, UniProt P41212 1-452). The gist of the method:
as §1

Sequence of ETV6 (P41212 whole entry): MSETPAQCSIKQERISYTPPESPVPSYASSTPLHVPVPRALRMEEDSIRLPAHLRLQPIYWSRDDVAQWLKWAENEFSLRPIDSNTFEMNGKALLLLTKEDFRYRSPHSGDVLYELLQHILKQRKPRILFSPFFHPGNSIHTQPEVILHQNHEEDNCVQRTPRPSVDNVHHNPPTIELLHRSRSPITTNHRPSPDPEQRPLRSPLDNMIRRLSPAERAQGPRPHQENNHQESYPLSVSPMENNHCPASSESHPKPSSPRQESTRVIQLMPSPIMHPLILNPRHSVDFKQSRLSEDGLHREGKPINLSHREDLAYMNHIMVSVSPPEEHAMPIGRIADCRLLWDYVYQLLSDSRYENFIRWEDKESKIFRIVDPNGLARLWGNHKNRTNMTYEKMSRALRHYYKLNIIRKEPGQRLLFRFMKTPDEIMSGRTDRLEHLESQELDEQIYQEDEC

CACTCG: the binding signal in the assay with ERF was 1.1 fold enrichment (6-mer frequency, TF over GST control); with ETV3L, 1.11 fold enrichment (6-mer frequency, TF over GST control); in the assay with ETS2 it was 1.22 fold enrichment (6-mer frequency, TF over GST control); in the assay with SPDEF, 1.04 fold enrichment (6-mer frequency, TF over GST control); with ETV7, 1.13 fold enrichment (6-mer frequency, TF over GST control); with ELF5 it was 1.05 fold enrichment (6-mer frequency, TF over GST control). The binding signal was 1.09 fold enrichment (6-mer frequency, TF over GST control) with ETV3 and 1.1 fold enrichment (6-mer frequency, TF over GST control) with ETV6.

GCTACG: the binding signal in the assay with ERF is 1.29 fold enrichment (6-mer frequency, TF over GST control); with ETV3L it was 1.16 fold enrichment (6-mer frequency, TF over GST control); with ETS2, 1.11 fold enrichment (6-mer frequency, TF over GST control); with SPDEF it was 1.04 fold enrichment (6-mer frequency, TF over GST control); with ETV7, 1.23 fold enrichment (6-mer frequency, TF over GST control); in the assay with ELF5 it was 1.1 fold enrichment (6-mer frequency, TF over GST control). The binding signal was 1.05 fold enrichment (6-mer frequency, TF over GST control) with ETV3 and 1.23 fold enrichment (6-mer frequency, TF over GST control) in the assay with ETV6.

Consider TACCGG, for which the binding signal was 1.4 fold enrichment (6-mer frequency, TF over GST control) in the assay with ERF; 1.47 fold enrichment (6-mer frequency, TF over GST control) with ETV3L; 1.6 fold enrichment (6-mer frequency, TF over GST control) in the assay with ETS2; 1.77 fold enrichment (6-mer frequency, TF over GST control) with SPDEF; 1.36 fold enrichment (6-mer frequency, TF over GST control) in the assay with ETV7; 1.71 fold enrichment (6-mer frequency, TF over GST control) in the assay with ELF5. In addition, the binding signal in the assay with ETV3 was 1.76 fold enrichment (6-mer frequency, TF over GST control); with ETV6, 1.68 fold enrichment (6-mer frequency, TF over GST control).

For the sequence CGTACC, the binding signal was 1.12 fold enrichment (6-mer frequency, TF over GST control) in the assay with ERF; 1.13 fold enrichment (6-mer frequency, TF over GST control) with ETV3L; 1.15 fold enrichment (6-mer frequency, TF over GST control) in the assay with ETS2; 1.17 fold enrichment (6-mer frequency, TF over GST control) with SPDEF; 1.1 fold enrichment (6-mer frequency, TF over GST control) with ETV7; 1.19 fold enrichment (6-mer frequency, TF over GST control) with ELF5. Moreover, the binding signal is 1.03 fold enrichment (6-mer frequency, TF over GST control) with ETV3 and 1.16 fold enrichment (6-mer frequency, TF over GST control) in the assay with ETV6.

On to CAACTG, for which the binding signal with ERF was 1.18 fold enrichment (6-mer frequency, TF over GST control); in the assay with ETV3L, 1.17 fold enrichment (6-mer frequency, TF over GST control); with ETS2, 1.13 fold enrichment (6-mer frequency, TF over GST control); with SPDEF, 1.08 fold enrichment (6-mer frequency, TF over GST control); in the assay with ETV7 it was 1.06 fold enrichment (6-mer frequency, TF over GST control); in the assay with ELF5, 1.08 fold enrichment (6-mer frequency, TF over GST control). In addition, the binding signal in the assay with ETV3 is 1.16 fold enrichment (6-mer frequency, TF over GST control); in the assay with ETV6 it was 1.12 fold enrichment (6-mer frequency, TF over GST control).

In the case of AGTGGC, the binding signal in the assay with ERF is 1.27 fold enrichment (6-mer frequency, TF over GST control); with ETV3L, 1.15 fold enrichment (6-mer frequency, TF over GST control); in the assay with ETS2, 1.22 fold enrichment (6-mer frequency, TF over GST control); in the assay with SPDEF it was 1.1 fold enrichment (6-mer frequency, TF over GST control); with ETV7, 1.11 fold enrichment (6-mer frequency, TF over GST control); with ELF5, 1.22 fold enrichment (6-mer frequency, TF over GST control). Moreover, the binding signal with ETV3 is 1.27 fold enrichment (6-mer frequency, TF over GST control); with ETV6, 1.27 fold enrichment (6-mer frequency, TF over GST control).

Turning to ATGTGG, the binding signal was 1.15 fold enrichment (6-mer frequency, TF over GST control) with ERF; 1.16 fold enrichment (6-mer frequency, TF over GST control) with ETV3L; 1.18 fold enrichment (6-mer frequency, TF over GST control) in the assay with ETS2; 1.05 fold enrichment (6-mer frequency, TF over GST control) with SPDEF; 1.08 fold enrichment (6-mer frequency, TF over GST control) in the assay with ETV7; 1.15 fold enrichment (6-mer frequency, TF over GST control) with ELF5. The binding signal with ETV3 was 1.19 fold enrichment (6-mer frequency, TF over GST control); with ETV6, 1.2 fold enrichment (6-mer frequency, TF over GST control).
